Shown are actives, neighbours in structure and some others; about 10% of the full set was active somewhere.
KB-3-1 tox: qHTS assay for MDR1-selective chemotherapeutics: Primary screen using the parental adenocarcinoma cell KB-3-1. KB-3-1 viability, CellTiter-Glo ATP luminescence, 72 h. hit rate 1.4% among 400,000. AID 1347075, 2019. Potency, µM (series often up to 46.1 µM), hits mostly cytotoxic; also: nearly all actives have a fitted effect of over 60% in size
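72 h, 37 °C compound treatment of KB-3-1 parental cells; CellTiter-Glo added, 10 min, luminescence read. Data corrected against DMSO-only plates and normalized before curve fitting.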
Gal4-VP16 FLuc: VP16 counterscreen qHTS for inhibitors of ROR gamma transcriptional activity; Drosophila S2 Gal4-VP16 UAS-luciferase, luminescence, 20 h; Potency, µM (doses to about 53.6 µM), most hits filed as inhibitors; hit rate 3.5% among 310,000;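 also: Gal4-VP16 expression switched on by copper sulfate through the metallothionein promoter; nearly all actives have a fitted effect of over 50% in size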
RORgamma inh: qHTS for inhibitors of ROR gamma transcriptional activity; Nuclear receptor ROR-gamma (Mus musculus), P51450; Drosophila S2 Gal4-RORgamma UAS-luciferase reporter, 20 h; Potency, µM (doses to about 53.6 µM), actives largely listed as inhibitors; hit rate 5.4% among 310,000; also: nearly all actives have a fitted effect of over 60% in size
Target sequence (P51450 whole entry, looked up, the tested form may be a part): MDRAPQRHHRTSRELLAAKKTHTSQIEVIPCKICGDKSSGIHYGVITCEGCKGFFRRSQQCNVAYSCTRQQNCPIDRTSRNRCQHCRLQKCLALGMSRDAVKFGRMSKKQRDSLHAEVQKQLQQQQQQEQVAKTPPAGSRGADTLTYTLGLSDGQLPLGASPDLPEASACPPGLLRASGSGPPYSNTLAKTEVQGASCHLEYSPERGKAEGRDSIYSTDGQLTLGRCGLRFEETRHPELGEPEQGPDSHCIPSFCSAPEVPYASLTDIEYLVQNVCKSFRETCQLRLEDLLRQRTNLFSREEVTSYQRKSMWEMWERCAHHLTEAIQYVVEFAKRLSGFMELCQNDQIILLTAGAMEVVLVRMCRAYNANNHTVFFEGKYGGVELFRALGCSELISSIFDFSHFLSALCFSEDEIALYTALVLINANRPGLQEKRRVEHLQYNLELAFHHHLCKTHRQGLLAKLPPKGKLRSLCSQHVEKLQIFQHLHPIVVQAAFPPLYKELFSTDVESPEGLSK
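A Gal4/UAS one-hybrid system in insect cells: metallothionein-promoter Gal4–ROR gamma fusion plus Photinus luciferase reporter. Copper sulfate 700 uM final, 20 hr ambient incubation, luminescent detection after 10 min with reagent.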
MCF10A rerep: A quantitative high throughput screen for small molecules that induce DNA re-replication in MCF 10a normal breast cells; MCF 10A DNA re-replication, Hoechst nuclear intensity, 48 h; hit rate 2.9% among 350,000; Potency, µM (top dose mostly 46.1 µM), hits mostly activators; also: nearly all actives have a fitted effect of over 50% in size
SW480 rerep: A quantitative high throughput screen for small molecules that induce DNA re-replication in SW480 colon adenocarcinoma cells. SW480 DNA re-replication, Hoechst DNA content imaging, 48 h. Potency, µM (series often up to 46.1 µM), most hits filed as activators. hit rate 1.8% among 340,000. AID 624297, 2012; also: nearly all actives have a fitted effect of over 55% in size
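Image-based DNA-content assay: after two days of treatment, nuclei were labelled with the DNA dye Hoechst and imaged, and hits were compounds raising the count of nuclei showing high fluorescence intensity.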
KB-V1 cytotox: qHTS assay for MDR1-selective chemotherapeutics: Primary screen using the drug-selected MDR subline cells KB-V1; KB-V1 MDR cells viability, CellTiter-Glo, 72 h; Potency, µM (doses to about 46.1 µM), most hits filed as cytotoxic; hit rate 3.4% among 400,000; also: nearly all actives have a fitted effect of over 60% in size
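KB-V1 cells (P-gp-expressing MDR subline of KB-3-1) in phenol-red-free DMEM with 10% FBS were exposed to library compounds over a concentration series for 72 h at 37 degrees C. Viability read by CellTiter-Glo luminescence; concentration-effect curves fitted after normalization.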
Large screens that a line does not name were inactive. Calls follow the shape of the dose curve; as a rule, active = well fitted curve in the direction sought with a large enough effect; inconclusive = small, poorly fitted or top-dose-only effect, or another doubt; inactive = no such curve, though single readings can be large; an effect the other way counts as inactive or inconclusive.

Cc1ccc(C)c(NC(=O)COC(=O)c2cccc3c2C(=O)c2ccccc2C3=O)c1	KB-3-1 tox inconclusive, SW480 rerep 13µM, KB-V1 cytotox 15µM
CC(C)C[C@H](N)c1nnc(S(=O)(=O)Cc2ccc(F)cc2)o1	KB-3-1 tox inconclusive, Gal4-VP16 FLuc 14µM, MCF10A rerep inconclusive, SW480 rerep inconclusive, KB-V1 cytotox inconclusive
CS(=O)(=O)Nc1cccc(-c2ccc3ncnc(NCc4cccs4)c3c2)c1	RORgamma inh inconclusive (no result: KB-3-1 tox, MCF10A rerep, SW480 rerep, KB-V1 cytotox)
COc1cc(NC(=O)c2oc3ccccc3c2C)ccc1NC(=O)c1ccco1	MCF10A rerep 18µM
COc1cc(/C=C/C(=O)OCC(=O)Nc2ccccc2Sc2ccc(Cl)cc2)ccc1O	RORgamma inh inconclusive, MCF10A rerep 21µM, KB-V1 cytotox inconclusive
COc1ccc(C(=O)NCC(c2ccccc2)c2ccccc2)cc1S(=O)(=O)N1CCOCC1	KB-V1 cytotox 8.2µM (no result: Gal4-VP16 FLuc, RORgamma inh)
CC(=O)OCc1ccc2c(c1)OCO2	none (no result: KB-3-1 tox, MCF10A rerep, SW480 rerep, KB-V1 cytotox)
COc1cccc(/C=C/c2nc(C#N)c(NCC(C)C)o2)c1	KB-3-1 tox inconclusive, RORgamma inh inconclusive, MCF10A rerep 3.3µM, SW480 rerep 21µM, KB-V1 cytotox inconclusive
CNC(=S)NNC(=O)c1ccc(C(C)(C)C)cc1	Gal4-VP16 FLuc inconclusive, RORgamma inh 2.2µM, KB-V1 cytotox inconclusive
CC(C)c1ccc(NC(=O)C2(C)Cc3c(-c4cccc(C(F)(F)F)c4)ccnc3O2)cc1 (centres undefined)	none (no result: Gal4-VP16 FLuc, RORgamma inh, MCF10A rerep, SW480 rerep)
COc1ccccc1CNC(=O)C1CCCN(c2nnc(C)c3c(C)n(-c4ccccc4)nc23)C1 (centres undefined)	none (no result: Gal4-VP16 FLuc, RORgamma inh, MCF10A rerep, SW480 rerep)
Cc1ccc(NC(=O)C2=C(C(=O)O)CCCC2)cc1Br	RORgamma inh inconclusive, SW480 rerep 8.2µM
Cn1c(COc2ccccc2)nnc1SCc1nc2ccccc2[nH]1	MCF10A rerep inconclusive, SW480 rerep inconclusive, KB-V1 cytotox inconclusive
Cc1cccnc1CCNC(=O)c1ccc(OC2CCN(Cc3ccccn3)CC2)cc1	Gal4-VP16 FLuc inconclusive, RORgamma inh 14.1µM, KB-V1 cytotox inconclusive
CCN1CCN(C(=O)C2CCC(CNS(=O)(=O)c3ccccc3)CC2)CC1 (centres undefined)	none
CCOC(=O)[C@@H]1[C@H]2COc3cc(OC)ccc3[C@@H]2N2C(=O)N(c3ccc(C)cc3)C(=O)[C@@]12C	RORgamma inh 5µM, SW480 rerep inconclusive
O=C(Nc1ccncc1)Nc1cccc(C(F)(F)F)c1	RORgamma inh inconclusive
Cc1ccccc1CN1C(=O)c2ccccc2S(=O)(=O)c2ccc(C(=O)OCC3CCCO3)cc21 (centres undefined)	none (no result: Gal4-VP16 FLuc, RORgamma inh, MCF10A rerep, SW480 rerep)
CCC1CCCCN1Cc1nc2c(c(=O)n(C)c(=O)n2C)n1Cc1c(F)cccc1Cl (centres undefined)	none (no result: Gal4-VP16 FLuc, RORgamma inh, MCF10A rerep, SW480 rerep)
O=C(NCc1ccon1)C1CCC(=O)N(CCc2ccc(Cl)cc2)C1 (centres undefined)	RORgamma inh inconclusive, SW480 rerep inconclusive
C=CCN1C(=O)C(Cc2cccc(C)c2)SC1=Nc1ccc(C(=O)O)cc1 (centres undefined)	none
Cc1ccc(N2CCN(C(=O)c3cn(C)c4ccc(S(=O)(=O)N(C)C5CCCCC5)cc4c3=O)CC2C)cc1 (centres undefined)	KB-3-1 tox inconclusive (no result: Gal4-VP16 FLuc, RORgamma inh, MCF10A rerep, SW480 rerep)
O=C(O)CCc1ccc(-c2ccc(Cl)cc2)n1-c1cccc(C(F)(F)F)c1	none (no result: Gal4-VP16 FLuc, RORgamma inh, MCF10A rerep, SW480 rerep)
CN(C)c1ncc(S(=O)(=O)c2ccccc2)c(N)n1	none
O=C(Nc1ccc(-c2nc3cccnc3s2)cc1)C1CCCO1 (centres undefined)	Gal4-VP16 FLuc 11.2µM, RORgamma inh 17.8µM, MCF10A rerep inconclusive, SW480 rerep inconclusive
COc1ccc(CNc2nc(-c3ccccc3)nn2S(=O)(=O)c2ccccc2)cc1	none (no result: Gal4-VP16 FLuc, RORgamma inh, MCF10A rerep, SW480 rerep)
Cc1ccc(CNC(=O)CCCc2ccccc2)cc1	none
O=C(NCc1ccccc1F)c1ccc2c(c1)OCO2	none
CCn1c(C)nc2cc(C(=O)N3N=C(CCOC)CC3(O)C(F)(F)F)ccc21 (centres undefined)	Gal4-VP16 FLuc 35.5µM, RORgamma inh inconclusive
COc1ccc2nc(C)cc(SCC(=O)N/N=C/c3cccc4ccccc34)c2c1	KB-3-1 tox inconclusive, RORgamma inh 11µM, MCF10A rerep 3.7µM, SW480 rerep 4.6µM, KB-V1 cytotox 5.8µM
CCOCCCn1c(=N)c(C(=O)NCC2CCCO2)cc2c(=O)n3cccc(C)c3nc21 (centres undefined)	none (no result: Gal4-VP16 FLuc, RORgamma inh, MCF10A rerep, SW480 rerep)
COc1ccc(-c2nc(CN3CCCCC3c3nccn3C)c(C)o2)c(C)c1C (centres undefined)	Gal4-VP16 FLuc inconclusive, RORgamma inh 4.5µM, SW480 rerep inconclusive
CCn1c(SCCC(=O)Nc2ccccc2)nnc1-c1ccc(OC)cc1	KB-V1 cytotox inconclusive
CCOC(=O)N1CCN(C(=S)NC(=O)c2ccc(F)cc2)CC1	Gal4-VP16 FLuc 3.55µM, RORgamma inh 2µM
CC(C)Cn1cnc2c(SCc3ccccc3)nc(N)nc21	none (no result: Gal4-VP16 FLuc, RORgamma inh)
COc1cccc(/C=N/NC(=O)C(=O)N/N=C/c2cccc(OC)c2O)c1O	KB-3-1 tox inconclusive, SW480 rerep 6.5µM
C=CCN1C(c2cccc(C(F)(F)F)c2)=CS/C1=C(/C#N)c1nnc(N2CCOCC2)n1-c1ccccc1	KB-3-1 tox inconclusive, RORgamma inh inconclusive, MCF10A rerep inconclusive, KB-V1 cytotox 4.11µM
Cc1ccsc1CN(C)C(=O)CN1C(=O)NC2(CCCc3ccccc32)C1=O (centres undefined)	MCF10A rerep inconclusive (no result: Gal4-VP16 FLuc, RORgamma inh)
CCN(C(=S)Nc1ccc(Oc2ccccc2)cc1)c1ccccc1	Gal4-VP16 FLuc 18µM, RORgamma inh 13µM, MCF10A rerep inconclusive, SW480 rerep inconclusive, KB-V1 cytotox inconclusive
O=C(O)CCn1nnc(-c2cccs2)n1	none
